# Source: PubChem BioAssay AID504332 (National Center for Advancing Translational Sciences (NCATS), 2011)
# Among all 350,000 compounds or so, about 31,000 (8.9%) were called active. Not shown: some 15% with an inconclusive outcome. Calls come from the whole dose curve; as a rule, active = well fitted inhibition curve with a large enough effect; inconclusive = small, poorly fitted or top-dose-only effect; inactive = no such curve, though single readings can be large or run the other way. Only a selection was taken, and actives are over-represented in it overall.
# Biological target: Histone-lysine N-methyltransferase EHMT2 (Homo sapiens) (UniProt Q96KQ7)
# Experiment: qHTS Assay for Inhibitors of Histone Lysine Methyltransferase G9a; note: nearly all actives have a fitted effect of over 75% in size
# Settings: G9a H3K9 monomethylation, AlphaScreen, 2 h; series mostly up to 59 µM; activity, negative = inhibition: at the top concentration
# Method in brief: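 G9a (20 nM) was preincubated 15 min with compound, then reacted 2 h at room temperature with 500 nM biotin-H3K9 peptide and 20 µM SAM. Monomethyl-H3K9 detected by AlphaScreen using anti-H3K9me1 antibody.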
# % is set by controls: 0 for no effect and ±100 for the full control effect; potency is the fitted concentration of half-maximal effect.
# Histone-lysine N-methyltransferase EHMT2 (Homo sapiens), sequence (Q96KQ7 913-1193 limits assumed): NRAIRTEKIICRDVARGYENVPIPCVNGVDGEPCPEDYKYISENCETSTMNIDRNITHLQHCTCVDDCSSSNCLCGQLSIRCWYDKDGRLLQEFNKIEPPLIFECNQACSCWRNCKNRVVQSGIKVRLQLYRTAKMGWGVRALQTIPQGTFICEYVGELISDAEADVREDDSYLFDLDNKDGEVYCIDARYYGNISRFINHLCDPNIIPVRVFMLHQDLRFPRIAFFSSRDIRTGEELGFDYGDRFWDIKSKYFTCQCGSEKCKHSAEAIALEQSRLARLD
SMILES,"activity, negative = inhibition",Potency
CN(C)CCn1c2c(c(SCC(=O)NCc3ccccc3)nc1=O)CCC2,-1.82% [at 102 µM] (inactive),
COc1ccc(C(=O)NCc2ccc(C)cc2)cc1S(=O)(=O)N1CCCC1,-16.6% [at 0.0925 µM] (inactive),
CC(OC(=O)CCCOc1ccccc1)C(=O)Nc1ccc(Cl)cn1 (stereo not given),34.7% [at 102 µM] (inactive),
COc1cc(Cl)c(C)cc1NC(=O)CCc1nc2cccnc2n1Cc1cccs1,-19.7% (inactive),
O=C(Nc1nnc(C2=COCCO2)o1)c1ccc([N+](=O)[O-])s1,,44.7 µM (active)
CN(C(=O)COC(=O)c1ccc(Br)o1)c1c(N)n(Cc2ccccc2)c(=O)[nH]c1=O,-30.9% [at 0.501 µM] (inactive),
Cc1ccc(CSCC(=O)N(C)CC(=O)Nc2cccc(F)c2)cc1,5.8% [at 102 µM] (inactive),
COc1cccc(C(=O)NCC(=O)OCc2cc(=O)n3ccsc3n2)c1,4.14% (inactive),
Cc1nc([N+](=O)[O-])cn1CC(=O)Nc1ccc2c(c1)OCO2,3.06% [at 102 µM] (inactive),
Cc1cccc(-n2ncc(C(=O)N3CCC(C)CC3)c2C2CCN(C(=O)OC(C)(C)C)CC2)c1,-23.8% (inactive),
CS(=O)(=O)Nc1ccc(C2=NN(S(C)(=O)=O)C(c3cccs3)C2)cc1 (stereo not given),-27.8% [at 102 µM] (inactive),
Cc1nc2ccccn2c(=O)c1NC(=O)c1c(F)cccc1F,-4.54% (inactive),
COc1ccccc1CC(=O)Nc1ccc(S(=O)(=O)N2CCCC2)cc1,10.5% [at 102 µM] (inactive),
CC(C)Oc1ccc(Cc2n[nH]c(=S)n2Cc2ccccc2)cc1Cl,,8.91 µM (active)
O=c1cnnc(Nc2ccccc2)[nH]1,14.3% [at 102 µM] (inactive),
CCn1c(=O)c(C(=O)NCc2ccc3c(c2)OCO3)c(O)c2ccccc21,8.89% [at 0.501 µM] (inactive),
S=C(Nc1cccnc1)Nc1ccccn1,-8.13% [at 2.33 µM] (inactive),
Cc1ccc(N2C(=O)CC(Nc3cccc4ccccc34)C2=O)cc1 (stereo not given),,14.1 µM (active)
CCC1(C)CC(=O)c2c(ccc3oc(C(=O)Nc4ccc(C(C)=O)cc4)c(C)c23)O1 (stereo not given),1.06% (inactive),
Cc1ccc2[nH]c(C)c(CCNC(=O)NC3CCCCC3)c2c1,3.69% [at 102 µM] (inactive),

SMILES,"activity, negative = inhibition",Potency
CCc1ccc(S(=O)(=O)Nc2cc3c(C(=O)OCc4ccccc4)c(C)oc3c3ccccc23)cc1,-32.7% (inactive),
COc1ccc(OC)c(C(c2nnnn2C(C)(C)C)N2CCc3ccccc3C2)c1 (stereo not given),,50.1 µM (active)
CCOC(=O)c1ccc(NC(=O)CCS(=O)(=O)c2ccc3c(c2)oc(=O)n3C)cc1,-6.14% (inactive),
Cc1cc2oc(C(=O)N(Cc3ccc(Cl)cc3)Cc3ccco3)c(C)c2cc1Cl,3.31% (inactive),
Oc1c(C=Nc2cccc3nsnc23)ccc2ccccc12,,2.24 µM (active)
Cc1cccc(OCCNC(=O)CSc2ccc(C(F)(F)F)cc2[N+](=O)[O-])c1,5.94% (inactive),
CCOc1ccc(C(=O)CCN2CCOCC2)cc1,,39.8 µM (active)
CCCOc1ccccc1C(=O)NCCCC(=O)O,-1.32% [at 102 µM] (inactive),
O=C(O)c1cc(S(=O)(=O)N(Cc2ccccc2)c2cccc(C(F)(F)F)c2)ccc1Cl,7.94% [at 102 µM] (inactive),
CC(=O)c1c(C)[nH]c(C(=O)CN2C(=O)NC(C)(C)C2=O)c1C,3.15% [at 0.501 µM] (inactive),
COc1ccc(OC)c(Nc2nc(-c3ccc(O)c(O)c3)cs2)c1,,3.98 µM (active)
CCOC(=O)c1c(C)n(S(=O)(=O)c2ccc(C)cc2C)c2ccc(NS(=O)(=O)c3ccc(C)cc3C)cc12,-48.6% (inactive),
Cc1nc2c(-c3ccccc3)c(C)nn2c(C)c1CCC(=O)NCCc1ccccc1,5.72% (inactive),
O=C(NC1CCCC1)C(c1ccco1)N(C(=O)c1ccco1)c1ccc(F)cc1 (stereo not given),-10.7% [at 102 µM] (inactive),
CCOc1ccccc1NC(=O)Cn1c(=O)n(-c2cccc(C)c2)c(=O)c2c1c1cc(OC)ccc1n2C,3.71% (inactive),
Cc1cccc(-n2ncc(C(=O)N3CCN(c4ccc(Cl)cc4)CC3)c2C2CCN(C(=O)OC(C)(C)C)CC2)c1,-31.9% (inactive),
O=C(CSc1nc2ccccc2nc1Cc1ccccc1)N1CCCCC1,2.23% (inactive),
CCOC(=O)N1CCN(C(=O)c2n[nH]c(=O)c3ccccc23)CC1,8.06% [at 12.7 µM] (inactive),
O=C(Nc1ccon1)c1nc[nH]c1C(=O)NCc1ccccc1,4.11% [at 0.501 µM] (inactive),
COc1ncnc2c1N=C1CC(C)(C)CC(N)=C1S2,,3.16 µM (active)

SMILES,"activity, negative = inhibition",Potency
CCOC(=O)C1=C(C)NC(SC)=NC1c1ccccc1 (stereo not given),,2 µM (active)
Nc1nc(Nc2ccccc2)nc(NCCO)c1[N+](=O)[O-],-30.2% [at 102 µM] (inactive),
COc1ccc(-n2nnnc2CNC(=O)c2ccc3ccccc3c2)cc1,-3.4% [at 102 µM] (inactive),
Cc1oc(-c2ccccc2F)nc1CN1CCC(C(=O)NCCc2ccc(Cl)cc2)CC1,-33.8% (inactive),
COc1ccc(OCC(=O)Nc2nnc(-c3ccco3)s2)cc1,,50.1 µM (active)
COc1ccc(S(=O)(=O)N2CCOC23CCN(S(=O)(=O)c2ccc([N+](=O)[O-])cc2)CC3)cc1,-2.42% [at 0.501 µM] (inactive),
CCN(CC)CCNC(=O)Cn1ncc2c3ccccc3n(Cc3ccccc3C)c2c1=O,1.56% (inactive),
Cc1ccc(C(=O)NNC(=O)c2ccc3c(c2)OCCO3)cc1,8.51% [at 2.33 µM] (inactive),
COC(=O)c1sc(=S)n(-c2ccc(Cl)cc2)c1C,-36.4% (inactive),
COc1ccc2oc(=O)c(C(=O)N3CCN(c4ccccc4F)CC3)cc2c1,21.4% [at 12.7 µM] (inactive),
Cc1ccc(NC(=O)c2cc3cc(C)ccc3n2C)cc1,-9.16% (inactive),
CCc1cccc(NC(=O)c2cnc(N3CCOCC3)c3ccccc23)c1,12.6% (inactive),
CN(Cc1ccccc1)C(=O)c1cn(C)c2ccc(S(=O)(=O)N3CCCCC3)cc2c1=O,-1.71% (inactive),
COc1ccccc1C(=O)Nc1ccc(OCC(=O)N2CCCCC2)cc1,11.7% [at 2.33 µM] (inactive),
COc1ccc(N(Cc2ccc(N(C)C)cc2)C(=O)c2ccc(S(C)(=O)=O)cc2)cc1,,12.6 µM (active)
COc1ccc(N2CCN(Cc3nc4c(c(=O)[nH]c(=O)n4C)n3Cc3ccc(Cl)cc3)CC2)cc1,-33.5% (inactive),
N#Cc1ccc(C(=O)OCC(=O)NC(=O)NC2CCCCC2)cc1,13.4% [at 2.33 µM] (inactive),
Cc1nn(C(C)C(=O)NCCc2ccccc2)c(=O)c2c1sc1ccccc12 (stereo not given),6.6% (inactive),
Cc1ccc(C)c(OCC(=O)NNC(=O)C2CCC2)c1,-2.65% [at 12.7 µM] (inactive),
COc1ccccc1N1CC(C(=O)Nc2nnc(SCC(=O)NC(C)C)s2)CC1=O (stereo not given),14.1% [at 12.7 µM] (inactive),
